A short description of assay [1]: qHTS assay to test for compound auto fluorescence at 535 nm (green) in HEK293 cells (AID 720680).
A short description of assay [2]: qHTS assay to test for compound auto fluorescence at 460 nm (blue) in HEK293 cell free culture (AID 720681). The method in brief: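 Blue fluorescence (Ex 405/Em 460 nm, triamterene-equivalent) was read immediately after pin transfer of compound or DMSO into medium (DMEM, 10% FBS) without cells.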
For orientation: qHTS replaces the single test concentration by a dilution series.

Assay [3] is described as follows: qHTS assay to test for compound auto fluorescence at 535 nm (green) in HEK293 cell free culture (AID 720682). The method in brief:
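Each library compound, or DMSO control, is added by pintool to medium alone, comprising DMEM and 10% FBS. Emission at 535 nm following 485 nm excitation is quantified against fluorescein.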

The nature of assay [4]: qHTS assay to test for compound auto fluorescence at 590 nm (red) in HEK293 cell free culture (AID 720683). The method in brief:
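Red-channel autofluorescence of compounds in culture medium (DMEM, 10% FBS), no cells, measured at 540/590 nm. Rose Bengal sodium is the reference fluorophore for equivalence.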

Assay [5] can be described thus: qHTS assay to test for compound auto fluorescence at 590 nm (red) in HepG2 cell free culture (AID 720684). In a few lines:
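Cell-free; medium MEM + 10% FBS; compound or DMSO added by pintool; read Ex 540/Em 590 nm; Rose Bengal sodium as red reference fluorophore.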

Assay [6] is described as follows: qHTS assay to test for compound auto fluorescence at 460 nm (blue) in HepG2 cell free culture (AID 720685). The method in brief:
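Cell-free plates of MEM plus 10% FBS received 23 nL compound or DMSO vehicle; blue-channel (405/460 nm) intensity scored against triamterene as reference fluorophore.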

The nature of assay [7]: qHTS assay to test for compound auto fluorescence at 535 nm (green) in HepG2 cell free culture (AID 720686).
Assay [8] in a line: qHTS assay to test for compound auto fluorescence at 460 nm (blue) in HepG2 cells (AID 720687). In a few lines:
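Blue-channel autofluorescence (Ex/Em 405/460 nm, triamterene-equivalent) was measured after 1 hr compound exposure at 37 C, 5% CO2. Cells were HepG2, plated overnight at 37 C in MEM plus 10% FBS.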

The target of assay [9] is Glucocorticoid receptor (Homo sapiens) (UniProt P04150). Put plainly: qHTS assay to identify small molecule agonists of the glucocorticoid receptor (GR) signaling pathway (AID 720691; active = well fitted activation curve with a large enough effect in the signal ratio in the repeat runs, not every such curve was filed as active; the % refers to the signal ratio). The method in brief: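 Cells: GR-bla HeLa, endogenous GR with stably integrated GRE-beta-lactamase reporter. Treatment 18 h, 37 C, compounds delivered in DMSO. Detection via LiveBLAzer B/G FRET substrate, 2 h RT, fluorescence intensity.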
Sequence of Glucocorticoid receptor (Homo sapiens) (P04150 whole entry, looked up): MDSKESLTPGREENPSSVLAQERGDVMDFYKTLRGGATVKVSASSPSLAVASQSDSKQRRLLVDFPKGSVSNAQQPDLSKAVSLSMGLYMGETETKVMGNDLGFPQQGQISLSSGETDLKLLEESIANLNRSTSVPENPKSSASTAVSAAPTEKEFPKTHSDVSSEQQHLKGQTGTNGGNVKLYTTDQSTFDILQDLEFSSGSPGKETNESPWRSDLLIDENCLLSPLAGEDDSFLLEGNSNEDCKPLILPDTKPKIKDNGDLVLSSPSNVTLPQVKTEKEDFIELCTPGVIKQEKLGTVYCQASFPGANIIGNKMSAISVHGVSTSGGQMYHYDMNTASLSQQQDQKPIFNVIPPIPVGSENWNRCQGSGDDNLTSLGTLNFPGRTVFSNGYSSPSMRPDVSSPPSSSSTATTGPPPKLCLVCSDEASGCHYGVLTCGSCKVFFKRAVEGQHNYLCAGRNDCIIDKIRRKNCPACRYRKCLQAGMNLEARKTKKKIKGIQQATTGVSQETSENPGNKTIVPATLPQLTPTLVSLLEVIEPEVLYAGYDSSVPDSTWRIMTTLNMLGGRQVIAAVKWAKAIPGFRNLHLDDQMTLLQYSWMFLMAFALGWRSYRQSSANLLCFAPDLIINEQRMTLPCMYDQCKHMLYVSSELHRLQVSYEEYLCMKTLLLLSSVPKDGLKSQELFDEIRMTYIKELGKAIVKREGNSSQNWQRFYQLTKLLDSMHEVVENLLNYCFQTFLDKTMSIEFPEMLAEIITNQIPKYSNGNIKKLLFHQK

Assay [10] is described as follows: qHTS assay to identify small molecule antagonists of the glucocorticoid receptor (GR) signaling pathway - cell viability counter screen (AID 720693). Note: nearly all actives have a fitted effect of over 55% in size.
Assay [11] can be described thus: qHTS assay for identifying genotoxic compounds that show differential cytotoxicity against isogenic chicken DT40 cell lines with known DNA damage response pathways - wild type cell line (AID 743012). Note: nearly all actives have a fitted effect of over 60% in size. Note: potency is the fitted concentration of half-maximal effect. In a few lines:
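Luminescent ATP viability signal (CellTiter-Glo, 30 min RT) recorded after wild type DT40 cells were incubated with compounds for 40 h at 37 C/5% CO2.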

Assay [12] can be described thus: qHTS assay for identifying genotoxic compounds that show differential cytotoxicity against isogenic chicken DT40 cell lines with known DNA damage response pathways - Rev3 mutant cell line (AID 743014). Note: nearly all actives have a fitted effect of over 55% in size. Note: potency is the fitted concentration of half-maximal effect.
The nature of assay [13]: qHTS assay for identifying genotoxic compounds that show differential cytotoxicity against isogenic chicken DT40 cell lines with known DNA damage response pathways - Rad54/Ku70 mutant cell line (AID 743015). Note: nearly all actives have a fitted effect of over 60% in size. Note: potency is the fitted concentration of half-maximal effect.
Assay [14] is described as follows: qHTS assay to identify small molecule antagonists of the androgen receptor (AR) signaling pathway using the MDA cell line - cell viability counter screen (AID 743041; note: nearly all actives have a fitted effect of over 45% in size). The method in brief: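 Viability read by CellTiter-Fluor fluorescence in the same wells as the antagonist screen, added after 15.5 h of a 16 h, 37C exposure. Human breast carcinoma MDA-kb2 AR-luc cells, compounds co-dosed with agonist R1881.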

A short description of assay [15]: qHTS assay to identify small molecule antagonists of the androgen receptor (AR) signaling pathway - cell viability counter screen (AID 743033; note: nearly all actives have a fitted effect of over 45% in size).
For assay [16], the target named is Androgen receptor (Homo sapiens) (UniProt P10275). Put plainly: qHTS assay to identify small molecule antagonists of the androgen receptor (AR) signaling pathway (AID 743035; active = well fitted inhibition curve with a large enough effect in the signal ratio in the repeat runs, not every such curve was filed as active; the % refers to the signal ratio). The method in brief:
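Quantitative HTS of the Tox21 10K library used HEK293 AR-UAS-bla cells stimulated with R1881 alongside compound for 16 h at 37C, followed by beta-lactamase FRET detection (LiveBLAzer B/G, 2 h, RT).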

For assay [17] the target is unchanged. Put plainly: qHTS assay to identify small molecule agonists of the androgen receptor (AR) signaling pathway using the MDA cell line (AID 743040; note: nearly all actives have a fitted effect of over 20% in size). The method in brief: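 Luciferase agonist assay: 16 h compound exposure at 37C without CO2 in MDA-kb2 AR-luc cells, whose MMTV promoter responds to both AR and GR. Luminescence measured after 30 min room-temperature incubation with ONE-Glo.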

The target is the same in assay [18]. Put plainly: qHTS assay to identify small molecule antagonists of the androgen receptor (AR) signaling pathway using the MDA cell line (AID 743042; note: nearly all actives have a fitted effect of over 55% in size). The method in brief:
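Antagonist mode: compounds plus R1881 agonist added to MDA-kb2 AR-luc cells, incubated 16 h at 37C. Luciferase reporter luminescence quantified, with multiplexed CellTiter-Fluor readout for cell viability.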

In assay [19] the target is Glucocorticoid receptor (Homo sapiens) (UniProt P04150). Put plainly: qHTS assay to identify small molecule antagonists of the glucocorticoid receptor (GR) signaling pathway (AID 720692; active = well fitted inhibition curve with a large enough effect in the signal ratio in the repeat runs, not every such curve was filed as active; the % refers to the signal ratio). In a few lines: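 Quantitative HTS in antagonist format: HeLa cells expressing endogenous GR and a stably integrated GRE-bla reporter, stimulated with 5 nM dexamethasone (final) alongside test compounds for 18 h.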

Assay [20] has as its target Androgen receptor (Homo sapiens) (UniProt P10275). Put plainly: qHTS assay to identify small molecule agonists of the androgen receptor (AR) signaling pathway (AID 743036; active = well fitted activation curve with a large enough effect in the signal ratio in the repeat runs, with a control signal flat, not every such curve was filed as active; the % refers to the signal ratio). The method in brief:
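Following a 4 h settling period, AR-UAS-bla HEK293 cells were dosed with compounds for 16 h at 37C. A 2 h room-temperature incubation with LiveBLAzer B/G FRET substrate preceded the fluorescence measurement.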

A number with no mark means an inactive call. Records with an inconclusive call do not appear. Activity calls are given as the source filed them. Unless noted, calls come from the whole dose curve; as a rule, active = well fitted curve in the direction sought with a large enough effect in the repeat runs; inconclusive = weak or mixed curves; inactive = no such curve, though single readings can be large; an effect the other way counts as inactive or inconclusive.

These results are taken from PubChem BioAssay (Tox21).

Sequence of Androgen receptor (Homo sapiens) (P10275 whole entry, looked up): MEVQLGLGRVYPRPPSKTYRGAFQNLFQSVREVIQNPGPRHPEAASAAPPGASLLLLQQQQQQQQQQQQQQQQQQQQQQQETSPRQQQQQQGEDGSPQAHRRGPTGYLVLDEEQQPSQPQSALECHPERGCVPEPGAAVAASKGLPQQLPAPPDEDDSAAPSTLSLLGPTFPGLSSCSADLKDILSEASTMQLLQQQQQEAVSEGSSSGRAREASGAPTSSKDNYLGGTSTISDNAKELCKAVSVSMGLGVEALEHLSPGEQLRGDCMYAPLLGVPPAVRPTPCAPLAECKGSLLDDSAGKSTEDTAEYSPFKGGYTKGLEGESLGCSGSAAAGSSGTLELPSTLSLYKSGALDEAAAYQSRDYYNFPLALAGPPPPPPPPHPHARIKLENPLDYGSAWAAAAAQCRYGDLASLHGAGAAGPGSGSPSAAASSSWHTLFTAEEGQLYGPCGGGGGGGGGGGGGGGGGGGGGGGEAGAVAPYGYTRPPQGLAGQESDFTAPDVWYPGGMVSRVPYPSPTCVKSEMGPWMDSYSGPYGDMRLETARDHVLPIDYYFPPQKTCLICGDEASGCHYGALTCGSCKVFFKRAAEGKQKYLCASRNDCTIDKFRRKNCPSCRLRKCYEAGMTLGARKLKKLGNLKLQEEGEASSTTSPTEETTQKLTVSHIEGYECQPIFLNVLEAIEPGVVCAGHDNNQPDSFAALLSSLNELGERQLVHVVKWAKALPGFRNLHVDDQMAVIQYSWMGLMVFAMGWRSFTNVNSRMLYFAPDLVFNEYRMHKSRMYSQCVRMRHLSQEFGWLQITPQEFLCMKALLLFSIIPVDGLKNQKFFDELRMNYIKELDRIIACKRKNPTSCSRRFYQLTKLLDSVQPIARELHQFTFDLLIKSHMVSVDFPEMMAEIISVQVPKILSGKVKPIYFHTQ

On to `O=C(CCN1CC1)OCC(CO)(COC(=O)CCN1CC1)COC(=O)CCN1CC1`, for which the call in [1], in assay [2], in [3], in assay [4], in assay [5] and in [6] was inactive. Besides, the call in assay [7], in assay [8] and in [9] was inactive. Moreover, the Potency result in assay [10], in assay [11], in [12], in [13] and in [14] was “inactive” each time.
Regarding `COc1ncc(F)c2nc(S(=O)(=O)Nc3c(F)cccc3F)nn12`, the outcome in assay [1], in assay [2], in assay [3], in assay [4], in [5] and in [6] was inactive. For the same molecule, the result in assay [7], in [8], in assay [9] and in assay [18] was inactive. Also, the Potency result in assay [10], in [11], in [12], in assay [13], in [15] and in assay [16] was “inactive” throughout. Further, the Potency entry in [17] and in [14] was “inactive” in each case.
As for `CCCSC(=O)N(CCC)CCC`, the molecule was called inactive in [1], in [2], in assay [3], in assay [4], in assay [5] and in assay [6]. Moreover, the molecule was called inactive in assay [7], in assay [8] and in assay [9]. The Potency result in assay [10], in assay [11], in assay [12], in assay [13] and in assay [15] was “inactive” each time.
`NC1=NC(=O)C(c2ccccc2)O1` (stereo not drawn): the molecule was classed as inactive in assay [1], in assay [2], in assay [3], in assay [4], in [5] and in [6]. The call in [7], in assay [8] and in [9] was inactive. Further, the Potency result in assay [19], in assay [10], in assay [13] and in assay [14] was “inactive” in each case.
In the case of `C[N+](C)=CCl`, the molecule was called inactive in assay [1], in assay [2], in assay [3], in [4], in assay [5] and in assay [6]. Besides, the result in assay [7], in assay [8] and in assay [9] was inactive. Moreover, the Potency result in assay [10], in assay [11], in assay [12], in assay [13], in assay [15] and in [14] was “inactive” each time.
For the molecule `CCSC(=O)N(CC)C1CCCCC1`, the call in assay [1], in [2], in assay [3], in assay [4], in assay [5] and in [6] was inactive. Further, the result in [7], in assay [8] and in [9] was inactive. Besides, the Potency result in [10], in assay [11], in assay [12], in [13], in assay [15] and in [14] was “inactive” throughout.
With `CCCCOC(=O)[C@@H](C)Oc1ccc(Oc2ccc(C#N)cc2F)cc1`, the molecule was classed as inactive in [1], in [2], in assay [3], in assay [4], in assay [5] and in assay [6]. Moreover, the result in assay [7], in assay [8] and in assay [9] was inactive. In addition, the Potency result in [10], in assay [15] and in [14] was “inactive” in each case. In addition, the Potency in assay [11] was 34.2 µM (active); in assay [12] it was 30.5 µM (active); in assay [13], 43 µM (active).
In the case of `O=[N+]([O-])c1cccc2c([N+](=O)[O-])cccc12`, the call in assay [1], in [2], in assay [3], in [4], in [5] and in assay [6] was inactive. Also, the result in assay [7], in assay [8], in assay [9], in [20] and in assay [18] was inactive. Further, the Potency result in [10], in assay [11], in assay [12], in assay [13], in [15] and in [16] was “inactive” throughout. Besides, the Potency result in assay [17] and in assay [14] was “inactive” in each case.
